40 compounds from paper PMC4336329 (PLoS ONE, 2015) can be followed below.

Among all 310,000 compounds or so, about 14,000 (4.5%) showed an effect of 50% or more. Effects have a minus sign here. What follows is part of a selection rich in strong results, with near analogues and random picks from the rest.
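Further: peak tail current of the secondary pulse compared with the same well before compound.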

Chain of human ether-à-go-go-related gene (hERG) potassium channel (Q12809 whole entry, looked up): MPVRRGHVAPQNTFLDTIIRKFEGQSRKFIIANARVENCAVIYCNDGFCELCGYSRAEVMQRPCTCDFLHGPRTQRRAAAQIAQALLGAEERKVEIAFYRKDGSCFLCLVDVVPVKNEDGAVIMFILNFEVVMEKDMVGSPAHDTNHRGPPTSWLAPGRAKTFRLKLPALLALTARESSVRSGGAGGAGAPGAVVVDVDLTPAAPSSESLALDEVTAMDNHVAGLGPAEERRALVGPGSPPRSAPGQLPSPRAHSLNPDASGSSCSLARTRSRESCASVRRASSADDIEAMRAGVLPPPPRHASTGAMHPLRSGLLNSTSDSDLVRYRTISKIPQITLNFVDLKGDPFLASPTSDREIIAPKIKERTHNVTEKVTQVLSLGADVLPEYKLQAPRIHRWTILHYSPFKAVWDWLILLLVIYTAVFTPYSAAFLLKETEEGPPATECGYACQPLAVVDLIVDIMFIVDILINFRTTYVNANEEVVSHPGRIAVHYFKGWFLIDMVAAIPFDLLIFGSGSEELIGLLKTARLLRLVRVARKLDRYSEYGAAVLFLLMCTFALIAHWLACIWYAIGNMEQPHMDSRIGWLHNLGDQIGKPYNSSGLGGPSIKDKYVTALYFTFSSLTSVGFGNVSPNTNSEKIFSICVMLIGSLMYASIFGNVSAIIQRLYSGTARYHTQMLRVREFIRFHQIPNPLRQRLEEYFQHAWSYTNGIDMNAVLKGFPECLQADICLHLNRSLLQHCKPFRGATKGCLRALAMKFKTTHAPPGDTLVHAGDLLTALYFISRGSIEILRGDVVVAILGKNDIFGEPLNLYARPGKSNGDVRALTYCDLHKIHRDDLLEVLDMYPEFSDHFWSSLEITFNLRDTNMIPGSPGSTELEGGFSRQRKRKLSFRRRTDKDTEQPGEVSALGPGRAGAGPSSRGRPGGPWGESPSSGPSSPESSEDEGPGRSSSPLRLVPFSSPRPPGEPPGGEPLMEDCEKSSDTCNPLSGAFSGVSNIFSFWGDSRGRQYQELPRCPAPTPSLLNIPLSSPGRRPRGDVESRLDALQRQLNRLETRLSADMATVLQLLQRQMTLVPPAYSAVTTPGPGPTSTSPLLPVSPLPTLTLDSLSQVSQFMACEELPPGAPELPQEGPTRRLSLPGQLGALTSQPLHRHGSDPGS

The experiment has as its target human ether-à-go-go-related gene (hERG) potassium channel (human, UniProt Q12809). As to the kind of experiment: primary screen, population patch clamp on CHO cells stably expressing hERG; higher = less effect of the substance.
As to `C/C(=C\C(=O)c1ccccc1)NCc1ccc(F)cc1`, the “hERG current change (%, negative = inhibition) at 10uM” value is on record as -22.7%.
In the case of `CC(NC(=O)C(=O)NCc1cccs1)c1ccccc1` (stereo not shown) it was 16.9%; in that of `Cc1cc(C(=O)CN2C(=O)NC3(CCCc4ccccc43)C2=O)c(C)n1C` (stereo not shown), -13.5%.
Consider `C=C(C)COc1ccc2c(C)c(CCC(=O)NC3CC3)c(=O)oc2c1`, for which the “hERG current change (%, negative = inhibition) at 10uM” value is -2.92%.
In the case of `O=C(Cn1c(=O)n(CC2CCCO2)c(=O)c2ccccc21)c1ccc(Cl)c(Cl)c1` (stereo not shown) it was -16.4%; in that of `CC(CC(=O)Nc1cccc(Cl)c1)c1ccccc1` (stereo not shown), -6.32%.
For the compound `CCc1cc2cc(C)ccc2nc1SCC(=O)N1CCN(C(=O)c2ccco2)CC1`, the “hERG current change (%, negative = inhibition) at 10uM” value was -53.4%.
In the case of `CCOc1ccccc1N1CCN(Cc2c(C)n(C)n(-c3ccccc3)c2=O)CC1`, the “hERG current change (%, negative = inhibition) at 10uM” value is -20.5%.
With `COc1ccc(C2C(C(=O)N3CCN(c4ccccn4)CC3)CC(=O)N2c2ccc(OC)cc2)cc1` (stereo not shown), the “hERG current change (%, negative = inhibition) at 10uM” value is -78.7%.
For the compound `CCOC(=O)N1CCN(c2c(N3CCc4ccccc4C3)c(=O)c2=O)CC1`, the “hERG current change (%, negative = inhibition) at 10uM” value is recorded as -34.8%.
Consider `CC(C)(C)N1CC(c2nc3ccccc3n2Cc2ccccc2)CC1=O` (stereo not shown), for which the “hERG current change (%, negative = inhibition) at 10uM” value is -47.2%.
Regarding `CCC(C)(CC(=O)N(C)CCC#N)c1ccccc1` (stereo not shown), the “hERG current change (%, negative = inhibition) at 10uM” value is listed as -0.111%.
As for `CCOc1ccc(N(CC(=O)Nc2c(C)n(C)n(-c3ccccc3)c2=O)S(=O)(=O)c2ccc(F)cc2)cc1`, the “hERG current change (%, negative = inhibition) at 10uM” value is reported as -17.6%.
For the compound `CN(CCc1ccccc1)C1CCCN(S(=O)(=O)c2cccc(F)c2)C1` (stereo not shown), the “hERG current change (%, negative = inhibition) at 10uM” value is listed as -48.1%.
With `CCCc1ccc(OCC(O)CN2CCN(c3ccccn3)CC2)cc1.Cl` (stereo not shown), the “hERG current change (%, negative = inhibition) at 10uM” value is on record as -63.6%.
Regarding `CCOc1cccc2sc(N(CCCN(C)C)C(=O)c3ccc(C(=O)c4ccccc4)cc3)nc12.Cl`, the “hERG current change (%, negative = inhibition) at 10uM” value is -72.1%.
As for `COC(=O)N/N=C/c1cn(CCCOc2ccccc2)c2ccccc12`, the “hERG current change (%, negative = inhibition) at 10uM” value was -4.14%.
For `CN(Cc1ccccc1)C(=O)COC(=O)c1ccc(S(=O)(=O)N(C)C)cc1`, the “hERG current change (%, negative = inhibition) at 10uM” value is -2.9%.
Regarding `CCOC(=O)c1c(C)oc2ccc(NS(=O)(=O)c3cccs3)cc12`, the “hERG current change (%, negative = inhibition) at 10uM” value is reported as 6.47%.
For the compound `CCOC(=O)C1CCCN(C(=O)CNC(=O)c2nn(-c3ccc(OC)c(Cl)c3)c(=O)c3ccccc23)C1` (stereo not shown), the “hERG current change (%, negative = inhibition) at 10uM” value was -5.66%.
As for `COc1cc2c3cc1Oc1cc(ccc1O)C[C@@H]1c4c(cc(OC)c(O)c4Oc4ccc(cc4)C[C@H]3N(C)CC2)CCN1C`, the “hERG current change (%, negative = inhibition) at 10uM” value came to -37%.
For `COc1ccc(CCNC(=O)CSc2n[nH]c(N)n2)cc1OC`, the “hERG current change (%, negative = inhibition) at 10uM” value is 30.1%.
As to `Cc1ccc(S(=O)(=O)N2CCN(C(=O)COC(=O)CSc3cc(C)ccc3C)CC2)c(C)c1`, the “hERG current change (%, negative = inhibition) at 10uM” value is listed as -6.13%.
For `O=C1C=C(Nc2ccc(Cl)cc2)C(=O)N1c1ccc(Cl)cc1`, the “hERG current change (%, negative = inhibition) at 10uM” value is 9.57%.
For `CCOC(=O)c1ccccc1NC(=O)c1ccc2c(=O)n3c(nc2c1)CCCCC3`, the “hERG current change (%, negative = inhibition) at 10uM” value turned out to be -41.3%.
The same measure for `CCN(CC)c1ncnc2sc(C(=O)N3CCN(c4ccccc4)CC3)c(C)c12`: -50.2%; for `Cc1cc(C)c2cc(C(=O)N3CCC(C(=O)c4ccc(F)cc4)CC3)[nH]c2c1`: 2.63%; for `CCc1ccc(Sc2cc(C(=O)NCCN3CCOCC3)c3ccccc3n2)cc1`: -56.2%.
For `O=C(C[n+]1cc(Br)cc2ccccc21)c1ccccc1.[Br-]`, the “hERG current change (%, negative = inhibition) at 10uM” value is listed as -21.7%.
The same measure for `COc1ccc(-n2c(CN3CCN(c4ccccc4)CC3)nc3ccc([N+](=O)[O-])cc3c2=O)c(OC)c1`: -10.8%; for `COc1ccccc1Nc1nn2c(=O)c3ccc(C(=O)N4CCCCC4)cc3nc2s1`: 3.25%.
In the case of `O=C(NC1CCCc2ccccc21)c1cncc(Br)c1` (stereo not shown) it was 8.69%; in that of `CC(CCc1ccccc1)NC(=O)Cc1ccc(Br)cc1` (stereo not shown), 8.87%; in that of `COc1ccccc1C(=O)Nc1cccc2nc(C)ccc12`, 8%.
Consider `CC(C)(C)c1ccc(S(=O)(=O)N2CCC(c3nc4ccc(Cl)cc4[nH]3)CC2)cc1`, for which the “hERG current change (%, negative = inhibition) at 10uM” value is -3.97%.
Turning to `COc1ccc(-c2[nH]ncc2CNC(C)CCn2cccn2)cc1F` (stereo not shown), the “hERG current change (%, negative = inhibition) at 10uM” value is on record as -2.23%.
`CCOc1cc(/C=N/NC(=O)CSc2cccc3cccnc23)ccc1O`: the “hERG current change (%, negative = inhibition) at 10uM” value is listed as 9.6%.
Consider `CCOC(=O)C1C(=O)C=C(c2ccc(C)cc2)CC1c1ccccc1` (stereo not shown), for which the “hERG current change (%, negative = inhibition) at 10uM” value is 28.2%.
On to `CCCCOC(=O)c1ccc(NC(C)=O)cc1`, for which the “hERG current change (%, negative = inhibition) at 10uM” value was -11.2%.
As for `CN(Cc1ccccc1NCC(=O)Nc1ccccc1C#N)C1CCCCC1`, the “hERG current change (%, negative = inhibition) at 10uM” value is recorded as -33%.
